# Where “and” joins values, the source holds several entries; their conditions need not be identical. Equal entries are not always repeated. Inconclusive results are not listed. A call without a number means that no potency is given here. A structure can be active in one record and inactive in another. Calls of active or inactive are those of the source. Unless noted, the call rests on the fitted dose curve; in most records, active means well fitted curve in the direction sought with a large enough effect in the repeat runs; inconclusive means weak or mixed curves; inactive means no such curve, though single readings can be large; an effect the other way counts as inactive or inconclusive.
# Legend:
# [1] = qHTS assay to identify small molecule antagonists of the peroxisome proliferator-activated receptor delta (PPARd) signaling pathway - cell viability counter screen (AID 743213); further: nearly all actives have a fitted effect of over 50% in size; further: potency means the concentration at half of the fitted maximal effect
# Outline: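 Luminescence from CellTiter-Glo, added after the bla read and incubated 30 min at room temperature, gives viability of HEK293H PPARd-bla cells exposed to compounds for 17 h at 37 C with 300 nM L165041.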
# [2] = qHTS assay to identify small molecule antagonists of the farnesoid-X-receptor (FXR) signaling pathway - cell viability counter screen (AID 743221; active means well fitted cell-killing curve with a large enough effect in the repeat runs, not every such curve was filed as active; further: nearly all actives have a fitted effect of over 50% in size; further: potency means the concentration at half of the fitted maximal effect)
# Outline: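 CellTiter-Glo, 30 min RT, luminescence; same wells as the LiveBLAzer FRET read. Cells: FXR-UAS-bla HEK 293T. Treatment: compound with chenodeoxycholic acid 50 uM final, 16 h at 37 C.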
# [3] = qHTS assay to identify small molecule agonists of the vitamin D receptor (VDR) signaling pathway - cell viability counter screen (AID 743224); further: nearly all actives have a fitted effect of over 50% in size; further: potency means the concentration at half of the fitted maximal effect; on activity change, negative = cytotoxicity: series mostly up to about 63 µM
# Outline: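 VDR-bla cell line, quantitative HTS format; 16 h compound incubation (37C, 5% CO2); ATP-based CellTiter-Glo luminescence measured in the reporter assay wells.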
# [4] = qHTS assay to identify small molecule antagonists of the vitamin D receptor (VDR) signaling pathway - cell viability counter screen (AID 743225); further: nearly all actives have a fitted effect of over 50% in size; further: potency means the concentration at half of the fitted maximal effect
# Outline: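 Cytotoxicity toward the VDR-bla HEK 293T line was scored by ATP-based CellTiter-Glo luminescence, read in the wells already used for the beta-lactamase readout after 16 h compound treatment under 3 nM 1-alpha,25-dihydroxyvitamin D3 stimulation.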
# [5] = molecular target: Peroxisome proliferator-activated receptor delta (Homo sapiens) (UniProt Q03181); test: qHTS assay to identify small molecule antagonists of the peroxisome proliferator-activated receptor delta (PPARd) signaling pathway (AID 743215; active means well fitted inhibition curve with a large enough effect in the signal ratio in the repeat runs, not every such curve was filed as active; the % refers to the signal ratio;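 further: cells stimulated with agonist L165041 at 300 nM final during compound exposure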; further: potency means the concentration at half of the fitted maximal effect)
# Sequence of Peroxisome proliferator-activated receptor delta (Homo sapiens) (Q03181 whole entry, looked up): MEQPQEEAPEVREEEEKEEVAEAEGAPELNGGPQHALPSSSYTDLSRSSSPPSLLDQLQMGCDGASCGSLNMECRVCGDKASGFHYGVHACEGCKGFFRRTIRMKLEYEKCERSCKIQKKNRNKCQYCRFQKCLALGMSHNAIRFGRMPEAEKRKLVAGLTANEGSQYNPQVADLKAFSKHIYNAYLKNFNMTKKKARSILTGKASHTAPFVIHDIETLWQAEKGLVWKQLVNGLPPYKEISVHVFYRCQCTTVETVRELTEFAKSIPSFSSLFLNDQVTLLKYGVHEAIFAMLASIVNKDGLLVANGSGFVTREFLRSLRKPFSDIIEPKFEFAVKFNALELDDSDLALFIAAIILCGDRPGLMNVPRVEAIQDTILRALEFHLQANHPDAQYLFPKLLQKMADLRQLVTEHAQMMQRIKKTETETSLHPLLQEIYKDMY
# Outline: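 Antagonist-mode beta-lactamase reporter screen: HEK293H cells with UAS-bla under PPARd control, stimulated by 300 nM L165041 (final) alongside test compound for 17 h at 37 C, then FRET fluorescence after 2 h substrate incubation.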
# [6] = molecular target: Vitamin D3 receptor (Homo sapiens) (UniProt P11473); test: qHTS assay to identify small molecule agonists of the vitamin D receptor (VDR) signaling pathway (AID 743222; calls by dose curve)
# Sequence of Vitamin D3 receptor (Homo sapiens) (P11473 whole entry, looked up): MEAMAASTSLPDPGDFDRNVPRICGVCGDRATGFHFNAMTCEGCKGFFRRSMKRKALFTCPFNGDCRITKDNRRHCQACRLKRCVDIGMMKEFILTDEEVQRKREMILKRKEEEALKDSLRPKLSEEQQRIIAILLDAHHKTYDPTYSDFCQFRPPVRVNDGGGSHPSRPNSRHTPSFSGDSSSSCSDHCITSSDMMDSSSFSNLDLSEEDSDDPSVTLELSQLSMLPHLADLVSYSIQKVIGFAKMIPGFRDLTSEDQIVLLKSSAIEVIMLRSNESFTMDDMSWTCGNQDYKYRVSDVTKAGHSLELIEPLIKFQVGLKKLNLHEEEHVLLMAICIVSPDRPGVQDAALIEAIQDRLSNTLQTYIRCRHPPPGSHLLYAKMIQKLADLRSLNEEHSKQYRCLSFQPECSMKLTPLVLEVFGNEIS
# Outline: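 Agonist activity measured in VDR-bla reporter cells. Exposure 16 h, 37C, 5% CO2; detection by B/G FRET substrate, 2 h RT.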
# [7] = qHTS assay to identify small molecule agonists of the farnesoid-X-receptor (FXR) signaling pathway - cell viability counter screen (AID 743218); further: nearly all actives have a fitted effect of over 45% in size; further: potency means the concentration at half of the fitted maximal effect
# Outline: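 In GeneBLAzer FXR-UAS-bla HEK 293T cells, compounds act for 16 h at 37 C. Cell viability is then scored in the reporter wells by CellTiter-Glo, 30 min at RT, luminescence.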
# [8] = molecular target: Bile acid receptor (Homo sapiens) (UniProt Q96RI1); test: qHTS assay to identify small molecule agonists of the farnesoid-X-receptor (FXR) signaling pathway (AID 743220; active means well fitted activation curve with a large enough effect in the signal ratio in the repeat runs, not every such curve was filed as active; the % refers to the signal ratio)
# Sequence of Bile acid receptor (Homo sapiens) (Q96RI1 whole entry, looked up): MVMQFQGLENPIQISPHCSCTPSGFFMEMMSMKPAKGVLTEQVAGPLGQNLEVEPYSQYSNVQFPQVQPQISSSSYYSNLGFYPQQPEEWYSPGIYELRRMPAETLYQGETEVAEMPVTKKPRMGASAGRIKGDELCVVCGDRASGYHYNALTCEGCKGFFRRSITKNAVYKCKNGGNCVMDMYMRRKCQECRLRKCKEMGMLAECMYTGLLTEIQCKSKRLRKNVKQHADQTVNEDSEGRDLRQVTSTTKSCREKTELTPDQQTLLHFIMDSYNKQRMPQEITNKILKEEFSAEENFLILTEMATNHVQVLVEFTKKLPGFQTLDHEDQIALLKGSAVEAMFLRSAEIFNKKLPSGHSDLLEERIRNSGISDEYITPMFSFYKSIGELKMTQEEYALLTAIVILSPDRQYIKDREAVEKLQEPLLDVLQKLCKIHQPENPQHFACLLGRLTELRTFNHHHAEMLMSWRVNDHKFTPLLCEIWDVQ
# Outline: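 Beta-lactamase reporter under UAS control in GeneBLAzer FXR HEK 293T cells (5000/well) measured with LiveBLAzer FRET substrate after 2 h at room temperature. Compound exposure lasted 16 h at 37C.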
# [9] = molecular target: Vitamin D3 receptor (Homo sapiens) (UniProt P11473); test: qHTS assay to identify small molecule antagonists of the vitamin D receptor (VDR) signaling pathway (AID 743223; active means well fitted inhibition curve with a large enough effect in the signal ratio in the repeat runs, not every such curve was filed as active; the % refers to the signal ratio; further: potency means the concentration at half of the fitted maximal effect)
# Outline: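 After VDR-bla cells are plated and left 4 h at 37C, DMSO-dissolved compounds and 3 nM (final) calcitriol agonist are added. Incubation continues 16 h at 37C; FRET beta-lactamase substrate then develops 2 h at room temperature.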
# [10] = molecular target: Bile acid receptor (Homo sapiens) (UniProt Q96RI1); test: qHTS assay to identify small molecule antagonists of the farnesoid-X-receptor (FXR) signaling pathway (AID 743217; active means well fitted inhibition curve with a large enough effect in the signal ratio in the repeat runs, not every such curve was filed as active; the % refers to the signal ratio)
# Outline: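 Beta-lactamase reporter under UAS control in HEK 293T cells; compound exposure 16 h at 37 °C in the presence of chenodeoxycholic acid (50 uM final); signal from B/G FRET substrate after 2 h at room temperature.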
structure (smiles),measurement,setting,value
CCCOc1sc(C(=O)N2CCC(c3cc(CN)ccc3F)CC2)c(C)c1Br,Potency,[1],17.9 µM (active)
same,Potency,[2],50.4 µM (active)
same,Potency,[3],35.7 µM (active)
same,Potency,[4],35.7 µM (active)
CCCCCCC(C)Nc1ccc(Nc2ccccc2)cc1 (stereo unspecified),Potency,[5],49 µM (active)
same,Potency,[2],49 µM (active)
same,Potency,[3],38.9 µM (active)
same,Potency,[4],43.6 µM (active)
C=C(c1ccc(C(=O)O)cc1)c1cc2c(cc1C)C(C)(C)CCC2(C)C,Potency,[1],21.9 µM (active) and 29.8 µM (active)
same,Potency,[2],inactive
same,Potency,[6],inactive
same,Potency,[3],21.9 µM (active) and inactive
same,Potency,[4],21.3 µM (active)
O=C1OC(=O)c2cccc3cccc1c23,Potency,[5],inactive
same,Potency,[7],inactive
same,Potency,[2],inactive
same,Potency,[3],inactive
same,Potency,[4],inactive
Cc1oc(-c2ccccc2)nc1CCOc1ccc(C[C@H](Nc2ccccc2C(=O)c2ccccc2)C(=O)O)cc1,Potency,[1],21.9 µM (active)
same,Potency,[3],21.9 µM (active)
same,Potency,[4],19.5 µM (active)
S=C(SSSSSSC(=S)N1CCCCC1)N1CCCCC1,Potency,[1],0.382 µM (active)
same,Potency,[8],inactive
same,Potency,[9],inactive
same,Potency,[3],0.271 µM (active)
same,Potency,[4],inactive
CCCCCCCCCCCCCOP(=O)(O)O,Potency,[5],inactive
same,Potency,[7],inactive
same,Potency,[2],inactive
same,Potency,[6],inactive
same,Potency,[3],inactive
Cc1ccc(CCn2c3c(c4cc(Cl)ccc42)CN(C)CC3)cn1,Potency,[5],inactive
same,Potency,[8],inactive
same,Potency,[3],inactive
same,Potency,[4],inactive
Nc1ccc2cc3ccc(N)cc3nc2c1,Potency,[1],inactive
same,Potency,[2],inactive
same,Potency,[3],24.5 µM (active) and inactive
O=C(Nc1ccc(Cl)cc1)Nc1ccc(Cl)c(C(F)(F)F)c1,Potency,[5],26.6 µM (active)
same,Potency,[8],inactive
same,Potency,[3],11.9 µM (active)
same,Potency,[4],12 µM (active)
CCCCN(CCCC)CCC(O)c1cc2c(Cl)cc(Cl)cc2c2cc(C(F)(F)F)ccc12 (stereo unspecified),Potency,[5],inactive
same,Potency,[7],29.8 µM (active)
same,Potency,[8],inactive
same,Potency,[6],inactive
same,Potency,[3],inactive
CC(C)(C)CC(C)(C)c1ccccc1O,Potency,[1],39.1 µM (active)
same,Potency,[6],inactive
same,Potency,[3],19.6 µM (active)
same,Potency,[4],22 µM (active)
CCOC(=O)N1CCC(=C2c3ccc(Cl)cc3CCc3cccnc32)CC1,Potency,[1],43.6 µM (active)
same,Potency,[8],inactive
same,Potency,[6],inactive
same,Potency,[3],54.9 µM (active) and inactive
same,Potency,[4],38.9 µM (active) and inactive
CCCCCCCCCCCCCC[n+]1ccccc1,Potency,[1],24.5 µM (active)
same,Potency,[2],54.9 µM (active)
same,Potency,[3],24.5 µM (active)
same,Potency,[4],24.5 µM (active)
Cc1ccc(-n2[nH]c(C)c(N=Nc3cccc(-c4cccc(C(=O)O)c4)c3O)c2=O)cc1C,Potency,[1],inactive
same,Potency,[8],inactive
same,Potency,[3],inactive
same,Potency,[4],inactive
CCN(CC)CCCN(c1ccccc1)C1Cc2ccccc2C1,Potency,[5],inactive
same,Potency,[7],inactive
same,Potency,[2],inactive
same,Potency,[6],inactive
same,Potency,[9],inactive
Clc1ccc(C(Cn2ccnc2)OCc2ccsc2Cl)c(Cl)c1 (stereo unspecified),Potency,[1],inactive
same,Potency,[6],inactive
same,Potency,[3],inactive
NC(=O)c1nc(-c2cccc(-c3cc(F)ccc3OCC(F)(F)C(F)(F)F)c2)n[nH]1,Potency,[5],54.9 µM (active)
same,Potency,[8],inactive
same,Potency,[6],inactive
same,Potency,[3],43.6 µM (active)
CCCCCCC(C)OC(=O)COc1nc(F)c(Cl)c(N)c1Cl (stereo unspecified),Potency,[5],inactive
same,Potency,[2],inactive
same,Potency,[6],inactive
same,Potency,[3],43.6 µM (active)
same,Potency,[4],49 µM (active)
C[C@@]12C(=O)OC(=O)[C@]1(C)C1CCC2O1,Potency,[1],8.41 µM (active)
same,Potency,[2],13.3 µM (active)
C/C=C/C=N/NC(=O)c1ccncc1,Potency,[1],inactive
same,Potency,[2],inactive
same,Potency,[9],inactive
same,Potency,[4],inactive
Cc1nc(Nc2ncc(C(=O)Nc3c(C)cccc3Cl)s2)cc(N2CCN(CCO)CC2)n1,Potency,[5],0.473 µM (active)
same,Potency,[8],inactive
same,Potency,[4],inactive
CC(COC(=O)c1ccccc1)OC(=O)c1ccccc1 (stereo unspecified),Potency,[1],inactive
same,Potency,[2],inactive
same,Potency,[9],inactive
same,Potency,[3],inactive
same,Potency,[4],inactive
CC(C)(C)C1=CC(=O)C=C(C(C)(C)C)C1=O,Potency,[1],inactive
same,Potency,[2],inactive
same,Potency,[6],inactive
same,Potency,[3],inactive
same,Potency,[4],inactive
CNC(=S)NN,Potency,[1],11 µM (active)
same,Potency,[9],17.4 µM (active)
same,Potency,[3],5.49 µM (active)
CCCCCCCCCCCCCCNCCO,Potency,[5],inactive
same,Potency,[7],inactive
same,Potency,[2],inactive
same,Potency,[6],inactive
same,Potency,[9],inactive
same,Potency,[3],inactive
same,Potency,[4],inactive
C=CCCCCCCC=C,Potency,[9],inactive
same,Potency,[3],49.1 µM (active)
same,Potency,[4],inactive
COc1ccc(-n2nc(CCC(=O)N(C)O)cc2-c2ccc(Cl)cc2)cc1,Potency,[2],inactive
same,Potency,[4],inactive
CC(C)OC(=O)c1cc(C(=O)OC(C)C)cc([N+](=O)[O-])c1,Potency,[2],inactive
same,Potency,[3],inactive
CCN(CC)CCSC(=O)C(c1ccccc1)c1ccccc1,Potency,[2],inactive
same,Potency,[6],inactive
same,Potency,[9],inactive
same,Potency,[3],inactive
same,Potency,[4],inactive
CN1CCN(C2Cc3ccccc3Sc3ccc(Cl)cc32)CC1 (stereo unspecified),Potency,[8],inactive
same,Potency,[2],29.8 µM (active)
N[C@@H](CSSC[C@H](N)C(=O)O)C(=O)O,"activity change, negative = inhibition",[10],8.01% [at 0.55 µM] (inactive)
same,"viability change, negative = cytotoxic",[7],-3.16% [at 0.55 µM] (inactive)
same,activation,[8],-0.652% [at 0.55 µM] (inactive)
same,"activity change, negative = cytotoxicity",[2],5.98% [at 0.55 µM] (inactive)
same,"viability change, negative = cytotoxic",[4],6.19% [at 0.628 µM] (inactive)
CC(=O)OC(OC(C)=O)c1ccc([N+](=O)[O-])o1,Potency,[3],44.4 µM (active)
same,Potency,[4],49.8 µM (active)
CC(C)(c1cc(Br)c(O)c(Br)c1)c1cc(Br)c(O)c(Br)c1,Potency,[7],inactive
same,Potency,[8],inactive
same,Potency,[4],43.5 µM (active)
COC(=O)CC(C)CCC=C(C)C (stereo unspecified),Potency,[10],inactive
same,Potency,[7],inactive
same,Potency,[2],inactive
same,Potency,[6],inactive
same,Potency,[9],inactive
same,Potency,[3],inactive
same,Potency,[4],inactive
